# Test results from PubChem BioAssay (NCATS).
# Records with an inconclusive call do not appear. A call without a number means that no potency is given here. The source made the active and inactive calls. Calls come from the whole dose curve.
# Legend:
# [1] = Primary qHTS for inhibitors of SARS-S pseudo-typed particle cell entry (AID 1479145); conditions: outcome: dose series up to 57.1 µM unless noted; note: nearly all actives have a fitted effect of over 45% in size
# [2] = Primary qHTS for Huh7 cytotoxicity: counterscreen for inhibitors of MERS-S pseudotyped particle cell entry (AID 1479147); conditions: outcome: dose series up to 57.1 µM unless noted
# [3] = Primary qHTS for inhibitors of MERS-S pseudo-typed particle cell entry (AID 1479149); conditions: outcome: dose series up to 57.1 µM unless noted; note: nearly all actives have a fitted effect of over 60% in size
# [4] = Primary qHTS for Vero E6 cytotoxicity: counterscreen for inhibitors of SARS-S pseudo-typed particle cell entry (AID 1479150); conditions: outcome: dose series up to 57.1 µM unless noted
# [5] = Cytotoxicity counterscreen for inhibitors of SARS-CoV-2 cell entry (AID 1645845); conditions: outcome: dose series up to 57.1 µM unless noted; note: nearly all actives have a fitted effect of over 50% in size
# Summary of the method: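 48 h compound treatment (after 1 h preincubation), HEK293-ACE2 cells, 37 C/5% CO2; ATP luminescence endpoint; normalized to cell wells and media blanks.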
# [6] = Primary qHTS to identify inhibitors of SARS-CoV-2 cell entry (AID 1645846); conditions: SARS-CoV-2 pseudovirus cell entry assay, luminescence; activity change, negative = inhibition: at 57.1 µM (top of the series) unless noted; note: nearly all actives have a fitted effect of over 45% in size
# Summary of the method: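 Inhibition of spike-mediated entry was scored in human ACE2-transfected Expi293F cells. Particles were MLV-pseudotyped with Wuhan-Hu-1 S carrying a 19-aa C-terminal deletion; signal was luciferase after two days, scaled between spike PP and fusion-protein-free PP.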
smiles,measurement,setting,value
O=P(O)(O)C(O)(Cc1cnc2ccccn12)P(=O)(O)O,outcome,[1],inactive [at 0.573 µM]
same,outcome,[2],inactive [at 0.573 µM]
same,"activity change, negative = inhibition",[3],-0.315% [at 0.573 µM] (inactive)
same,outcome,[4],inactive [at 0.573 µM]
same,outcome,[5],inactive [at 0.702 µM]
same,outcome,[6],inactive [at 0.702 µM]
CCC(=O)OCC(=O)[C@]1(OC(=O)CC)[C@H](C)C[C@H]2[C@H]3[C@H]([C@@H](O)C[C@@]21C)[C@@]1(C)C=CC(=O)C=C1C[C@H]3Cl,Potency,[1],inactive
same,Potency,[2],inactive
same,Potency,[3],inactive
same,Potency,[4],inactive
same,Potency,[5],inactive
same,"activity change, negative = inhibition",[6],-6.25%
N#C[C@@H]1CCCN1C(=O)CNC12CC3CC(CC(O)(C3)C1)C2,Potency,[1],inactive
same,Potency,[2],inactive
same,Potency,[3],inactive
same,Potency,[4],inactive
same,Potency,[5],inactive
same,Potency,[6],inactive
CC(C)[C@H](N)C(=O)O,Potency,[1],inactive
same,Potency,[2],inactive
same,Potency,[3],inactive
same,Potency,[4],inactive
same,Potency,[5],inactive
same,"activity change, negative = inhibition",[6],-17.8%
Cc1cc(=O)c(C(=O)N[C@@H](C(=O)N[C@@H]2C(=O)N3C(C(=O)O)=C(CSc4nnnn4C)CS[C@H]23)c2ccc(O)cc2)c[nH]1,Potency,[1],inactive
same,Potency,[2],inactive
same,Potency,[3],inactive
same,Potency,[4],inactive
same,Potency,[5],inactive
same,"activity change, negative = inhibition",[6],-20.7%
C[C@]12CCC(=O)C=C1CC[C@@H]1[C@@H]2[C@@H](O)C[C@@]2(C)[C@H]1CC[C@]2(O)C(=O)COP(=O)(O)O,Potency,[1],inactive
same,Potency,[2],inactive
same,Potency,[3],inactive
same,Potency,[4],inactive
same,Potency,[5],inactive
same,"activity change, negative = inhibition",[6],2.63% [at 27.1 µM]
O=c1c2c(c1=O)N(CCP(=O)(O)O)CCCN2,Potency,[1],inactive
same,Potency,[2],inactive
same,Potency,[3],inactive
same,Potency,[4],inactive
same,Potency,[5],inactive
same,"activity change, negative = inhibition",[6],3.47% [at 114 µM]
CCCCCCCCCCCCCC(=O)OCC(COP(=O)([O-])OCC[N+](C)(C)C)OC(=O)CCCCCCCCCCCCC (configuration not stated),Potency,[1],inactive
same,Potency,[2],inactive
same,Potency,[3],inactive
same,Potency,[4],inactive
same,Potency,[5],inactive
same,"activity change, negative = inhibition",[6],-12.7%
CC(C)(C)CC(=O)OCC(=O)[C@@]12OC(C)(C)O[C@@H]1C[C@H]1[C@@H]3CCC4=CC(=O)C=C[C@]4(C)[C@@]3(F)[C@@H](O)C[C@@]12C,Potency,[1],inactive
same,Potency,[2],inactive
same,Potency,[3],inactive
same,Potency,[4],inactive
same,Potency,[5],inactive
same,"activity change, negative = inhibition",[6],-18.4%
COC(=O)CCC[N+](C)(C)C,Potency,[1],inactive
same,Potency,[2],inactive
same,Potency,[3],inactive
same,Potency,[4],inactive
same,Potency,[5],inactive
same,"activity change, negative = inhibition",[6],-38.5%
CO/N=C(\C(=O)N[C@@H]1C(=O)N2C(C(=O)O)=C(CSc3nnnn3C)CS[C@H]12)c1csc(N)n1,Potency,[1],inactive
same,Potency,[2],inactive
same,Potency,[3],inactive
same,Potency,[4],inactive
same,Potency,[5],inactive
same,"activity change, negative = inhibition",[6],-27.5%
O=S(O)CNc1ccc(S(=O)(=O)c2ccc(NCS(=O)O)cc2)cc1,Potency,[1],inactive
same,Potency,[2],inactive
same,Potency,[3],inactive
same,Potency,[4],inactive
same,Potency,[5],inactive
same,"activity change, negative = inhibition",[6],3.29%
O=C(OC1C(OC(=O)c2cccnc2)C(OC(=O)c2cccnc2)C(OC(=O)c2cccnc2)C(OC(=O)c2cccnc2)C1OC(=O)c1cccnc1)c1cccnc1 (configuration not stated),Potency,[1],inactive
same,Potency,[2],inactive
same,Potency,[3],inactive
same,Potency,[4],inactive
same,Potency,[5],inactive
same,"activity change, negative = inhibition",[6],-19.4% [at 19 µM]
CC(CCc1ccc(O)cc1)NCC(O)c1ccc(O)cc1 (configuration not stated),Potency,[1],inactive
same,Potency,[2],inactive
same,Potency,[3],inactive
same,Potency,[4],inactive
same,Potency,[5],inactive
same,Potency,[6],inactive
CSCCNc1nc(SCCC(F)(F)F)nc2c1ncn2[C@@H]1O[C@H](COP(=O)(O)OP(=O)(O)C(Cl)(Cl)P(=O)(O)O)[C@@H](O)[C@H]1O,Potency,[1],inactive
same,Potency,[2],inactive
same,Potency,[3],inactive
same,Potency,[4],inactive
same,Potency,[5],inactive
same,"activity change, negative = inhibition",[6],-28.8%
OC(CN1CCCCC1)c1cc(-c2ccccc2)on1 (configuration not stated),Potency,[1],inactive
same,Potency,[2],inactive
same,Potency,[3],inactive
same,Potency,[4],inactive
same,Potency,[5],inactive
same,"activity change, negative = inhibition",[6],-15.3%
CC(C=CC1=C(C)CCCC1(C)C)=CC=CC(C)=CC(=O)Oc1c(C)c(C)c2c(c1C)CC[C@@](C)(CCC[C@H](C)CCC[C@H](C)CCCC(C)C)O2,"activity change, negative = inhibition",[1],-3.62% [at 5.34 µM] (inactive)
same,"activity change, negative = cytotoxicity",[2],-9.73% [at 5.34 µM] (inactive)
same,outcome,[3],inactive [at 5.34 µM]
same,"activity change, negative = cytotoxicity",[4],-3.15% [at 5.34 µM] (inactive)
same,"activity change, negative = cytotoxicity",[5],-2.74% [at 5.25 µM] (inactive)
same,outcome,[6],inactive [at 5.25 µM]
CC1(C)C2CC[C@]3(C)C(C(=O)C=C4[C@@H]5C[C@@](C)(C(=O)O)CC[C@]5(C)CC[C@]43C)[C@@]2(C)CC[C@@H]1O (some centres not stated),Potency,[1],inactive
same,Potency,[2],inactive
same,Potency,[3],inactive
same,Potency,[4],inactive
same,Potency,[5],inactive
same,"activity change, negative = inhibition",[6],-28.8%
O=C(O)[C@@H]1C(=CCO)O[C@@H]2CC(=O)N12,Potency,[1],inactive
same,Potency,[2],inactive
same,Potency,[3],inactive
same,Potency,[4],inactive
same,Potency,[5],inactive
same,Potency,[6],inactive
C[C@H](CCC(=O)O)[C@H]1CC[C@H]2[C@@H]3CC[C@@H]4C[C@H](O)CC[C@]4(C)[C@@H]3C[C@H](O)[C@]12C,Potency,[1],inactive
same,Potency,[2],inactive
same,Potency,[3],inactive
same,Potency,[4],inactive
same,Potency,[5],inactive
same,Potency,[6],inactive
COC(=O)N[C@H](C(=O)N1CCC[C@H]1C(=O)Nc1ccc([C@@H]2CC[C@@H](c3ccc(NC(=O)[C@@H]4CCCN4C(=O)[C@@H](NC(=O)OC)C(C)C)cc3)N2c2ccc(C(C)(C)C)cc2)cc1)C(C)C,Potency,[1],inactive
same,Potency,[2],inactive
same,Potency,[3],inactive
same,Potency,[4],inactive
same,Potency,[5],inactive
same,"activity change, negative = inhibition",[6],-22.9%
CO[C@H]1/C=C\O[C@@]2(C)Oc3c(C)c(O)c4c(O)c(c(/C=N/N5CCN(C6CCCC6)CC5)c(O)c4c3C2=O)NC(=O)/C(C)=C\C=C/[C@H](C)[C@H](O)[C@@H](C)[C@@H](O)[C@@H](C)[C@H](OC(C)=O)[C@@H]1C,Potency,[1],inactive
same,Potency,[2],inactive
same,Potency,[3],inactive
same,Potency,[4],inactive
same,Potency,[5],inactive
same,Potency,[6],inactive
